The structures appear in SMILES notation. Inconclusive results are not listed. Active and inactive are the calls of the source. The call rests on the fitted dose curve; in most records, active means well fitted cell-killing curve with a large enough effect; inconclusive means small, poorly fitted or top-dose-only effect, or effect the other way; inactive means no such curve, though single readings can be large or run the other way.
Potency means the concentration at half of the fitted maximal effect.

The first assay can be described thus: Quantitative High-Throughput drug screen in 47 multiple myeloma cell lines against the NCATS MIPE library collection: OCIMY7_PLB cell viability assay (AID 1918987). Further: nearly all actives have a fitted effect of over 65% in size. Conditions: OCI-MY7 myeloma viability, CellTiter-Glo ATP, 48 h; viability (% of DMSO): at 45.8 µM (top of the series). The method, boiled down:
(§1)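 ATP-based CellTiter-Glo luminescence after 48 h drug exposure (37 °C, 5% CO2) of 500 myeloma cells per well. DMSO-only wells set 100% viability, media-only wells 0%; MIPE 4.0 library added by pin tool.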
Take `COc1cc(N2CCC(N3CCN(C)CC3)CC2)ccc1Nc1ncc(Cl)c(Nc2ccccc2S(=O)(=O)C(C)C)n1`: the Potency is 0.264 µM (active).

In the case of `CS(=O)(=O)N(Cc1ccco1)CC(O)Cn1c2ccccc2c2ccccc21` (stereo unspecified), the Potency is 13.2 µM (active).

As to `COC(=O)N[C@H](C(=O)N1CCC[C@@H]1c1ncc(-c2ccc(-c3ccc(-c4cnc([C@@H]5CCCN5C(=O)[C@@H](NC(=O)OC)C(C)C)[nH]4)cc3)cc2)[nH]1)C(C)C`, the Potency was 18.7 µM (active).

As for `c1cc(-c2sc(-c3ccncc3)c(-c3ccncc3)c2-c2ccncc2)ccn1`, the Potency was 5.26 µM (active).

As to `Clc1ccc(CCC(Cn2ccnc2)Sc2c(Cl)cccc2Cl)cc1` (stereo unspecified), the Potency was 13.2 µM (active).

The next assay is described as follows: Quantitative High-Throughput drug screen in 47 multiple myeloma cell lines against the NCATS MIPE library collection: OCIMY5_PLB cell viability assay (AID 1918988). Further: nearly all actives have a fitted effect of over 65% in size. The conditions noted are these: OCI-MY5 myeloma viability, ATP luminescence, 48 h; series mostly up to 45.8 µM. The method, boiled down: as §1
`CC(C)n1nc(-c2ccc3oc(N)nc3c2)c2c(N)ncnc21`: the Potency was 4.69 µM (active).

Turning to `COc1ccc2cc(-c3nc(-c4ccc(S(C)=O)cc4)[nH]c3-c3ccncc3)ccc2c1` (stereo unspecified), the Potency was 14.8 µM (active).

As to `CNC(=O)c1ccccc1Sc1ccc2c(C=Cc3ccccn3)n[nH]c2c1`, the Potency is 0.935 µM (active).

In the case of `CC(C)C(=O)Nc1ncc(-c2cc(C(F)F)nn2-c2c(Cl)cccc2Cl)s1`, the Potency is 18.7 µM (active).

Take `Cc1nnc(C(C)C)n1C1C[C@H]2CC[C@@H](C1)N2CC[C@H](NC(=O)C1CCC(F)(F)CC1)c1ccccc1` (stereo partly specified): the Potency entry was “inactive”.

Consider `CCOC(=O)C1=C(N)Oc2ccc(Br)cc2C1C(C#N)C(=O)OCC` (stereo unspecified), for which the Potency is 9.35 µM (active).

In the case of `O=C(O)[C@H]1O[C@H](Oc2cc3oc(-c4ccccc4)cc(=O)c3c(O)c2O)[C@H](O)[C@@H](O)[C@H]1O`, the Potency was 23.5 µM (active).

On to `CC(C)=CC[C@@H](O)C1=CC(=O)c2c(O)ccc(O)c2C1=O`, for which the Potency was 0.469 µM (active).

For the compound `Cc1ccccc1C(C(=O)NC1CCCCC1)N(C(=O)Cn1ccnc1C)c1cccc(F)c1` (stereo unspecified), the Potency was 23.5 µM (active).

`CC(C)C(C)C=CC(C)C1CCC2C3=CC=C4CC(O)CCC4(C)C3CCC21C` (stereo unspecified): the Potency is 23.5 µM (active).

For `CO[C@H]1C=CC=C(C)C(=O)NC2=CC(=O)C(NCCN(C)C)=C(C[C@@H](C)C[C@H](OC)[C@@H](O)[C@@H](C)C=C(C)[C@@H]1OC(N)=O)C2=O`, the Potency was 0.0118 µM (active).

`Clc1cc(Cl)cc(CNc2ncncc2-c2ccc3c(c2)OCO3)c1`: the Potency is 20.9 µM (active).

For `CN1[C@@H]2CCC[C@@H]1CC(NC(=O)c1nn(C)c3ccccc13)C2` (stereo partly specified), the Potency result was “inactive”.

As for `Cc1ccc(C(=O)Nc2cccc(C(F)(F)F)c2)cc1Nc1nc(-c2cccnc2)nc2c1cnn2C`, the Potency is 10.5 µM (active).

With `NC(=O)[C@@H](CCC(F)(F)F)N(Cc1ccc(-c2ncon2)cc1F)S(=O)(=O)c1ccc(Cl)cc1`, the Potency was 23.5 µM (active).

For the compound `CO[C@H]1C=CO[C@@]2(C)Oc3c(C)c(O)c4c(O)c(c5c(c4c3C2=O)NC2(CCN(CC(C)C)CC2)N=5)=NC(=O)C(C)=CC=C[C@H](C)[C@H](O)[C@@H](C)[C@@H](O)[C@@H](C)[C@H](OC(C)=O)[C@H]1C`, the Potency was 23.5 µM (active).

Regarding `CC=CC(=O)N(CC)c1ccccc1C`, the Potency result was “inactive”.

Regarding `COc1cc2ncnc(Nc3ccc(F)c(Cl)c3)c2cc1OCCCN1CCOCC1`, the Potency is 2.15 µM (active).

On to `O=c1cc(-c2cccc3c2Sc2ccccc2S3)oc(N2CCOCC2)c1`, for which the Potency was 20.9 µM (active).

On to `COc1cccc([C@@H](C)NCCCc2ccccc2Cl)c1`, for which the Potency entry is “inactive”.

For `Cc1c(O)cccc1C(=O)N[C@@H](CSc1ccccc1)[C@H](O)CN1C[C@H]2CCCC[C@@H]2C[C@@H]1C(=O)NC(C)(C)C`, the Potency was 23.5 µM (active).

With `O=C(CCCCCCC(=O)Nc1ccccc1)NO`, the Potency was 2.64 µM (active).

For `Clc1ccc(C(c2ccc(Cl)cc2)n2cc[n+](CC(OCc3ccc(Cl)cc3Cl)c3ccc(Cl)cc3Cl)c2)cc1` (stereo unspecified), the Potency was 14.8 µM (active).

Regarding `O=C1C(Cl)=C(NCCN2CCOCC2)C(=O)c2ncccc21`, the Potency is 2.35 µM (active).

For `CCC(=O)NC[C@H](Cc1ccc(OCCc2nc(-c3ccccc3)oc2C)cc1)NC(C)=CC(=O)c1ccc(C(F)(F)F)cc1`, the Potency is 18.7 µM (active).

`CCc1ccc(C=C2SC(=S)NC2=O)cc1`: the Potency entry is “inactive”.

As to `CC(=O)Nc1ccc([C@H](C)C(=O)Nc2ncc(C(C)C)s2)cc1`, the Potency was 0.743 µM (active).

`Oc1ccc(C2CCN(c3ccnc4ccccc34)CC2)cc1O`: the Potency was 14.8 µM (active).

Turning to `O=C1c2c(O)cc(O)cc2O[C@H](c2cc(O)c(O)c(O)c2)[C@H]1O`, the Potency is 13.2 µM (active).

As for `CC1(C)CCC[C@@]2(C)[C@@H]1CC[C@@]1(C)OC(=O)C[C@H]21`, the Potency was 23.5 µM (active).

As for `Oc1ccc(C2=Cc3ccc(O)cc3OC2)cc1`, the Potency was 2.96 µM (active).

As to `CCOc1ccc(Nc2nc(-c3c(C)nc4ccccn34)cs2)cc1`, the Potency was 0.0026 µM (active).

With `NC1=N[C@@]2(c3cc(NC(=O)c4ccc(F)cn4)ccc3F)COC[C@@H]2CS1`, the Potency is 23.5 µM (active).

The nature of another assay: Quantitative High-Throughput drug screen in 47 multiple myeloma cell lines against the NCATS MIPE library collection: OPM1_PLB cell viability assay (AID 1918989). Further: nearly all actives have a fitted effect of over 40% in size. The conditions noted are these: CellTiter-Glo, 48 h; series mostly up to 45.8 µM. The method, boiled down:
as §1
For `CC(C)n1nc(-c2ccc3oc(N)nc3c2)c2c(N)ncnc21`, the Potency is 0.001 µM (active).

For `COc1ccc2cc(-c3nc(-c4ccc(S(C)=O)cc4)[nH]c3-c3ccncc3)ccc2c1` (stereo unspecified), the Potency was 20.9 µM (active).

Take `CNC(=O)c1ccccc1Sc1ccc2c(C=Cc3ccccn3)n[nH]c2c1`: the Potency is 18.7 µM (active).

`CC(C)C(=O)Nc1ncc(-c2cc(C(F)F)nn2-c2c(Cl)cccc2Cl)s1`: the Potency was 20.9 µM (active).

On to `Cc1nnc(C(C)C)n1C1C[C@H]2CC[C@@H](C1)N2CC[C@H](NC(=O)C1CCC(F)(F)CC1)c1ccccc1` (stereo partly specified), for which the Potency result was “inactive”.

With `CCOC(=O)C1=C(N)Oc2ccc(Br)cc2C1C(C#N)C(=O)OCC` (stereo unspecified), the Potency is 23.5 µM (active).

On to `O=C(O)[C@H]1O[C@H](Oc2cc3oc(-c4ccccc4)cc(=O)c3c(O)c2O)[C@H](O)[C@@H](O)[C@H]1O`, for which the Potency was 18.7 µM (active).

`CC(C)=CC[C@@H](O)C1=CC(=O)c2c(O)ccc(O)c2C1=O`: the Potency is 16.6 µM (active).

Regarding `Cc1ccccc1C(C(=O)NC1CCCCC1)N(C(=O)Cn1ccnc1C)c1cccc(F)c1` (stereo unspecified), the Potency result is “inactive”.

As for `CC(C)C(C)C=CC(C)C1CCC2C3=CC=C4CC(O)CCC4(C)C3CCC21C` (stereo unspecified), the Potency entry was “inactive”.

Regarding `CO[C@H]1C=CC=C(C)C(=O)NC2=CC(=O)C(NCCN(C)C)=C(C[C@@H](C)C[C@H](OC)[C@@H](O)[C@@H](C)C=C(C)[C@@H]1OC(N)=O)C2=O`, the Potency was 0.0662 µM (active).

Consider `Clc1cc(Cl)cc(CNc2ncncc2-c2ccc3c(c2)OCO3)c1`, for which the Potency is 20.9 µM (active).

`CN1[C@@H]2CCC[C@@H]1CC(NC(=O)c1nn(C)c3ccccc13)C2` (stereo partly specified): the Potency result is “inactive”.

Turning to `Cc1ccc(C(=O)Nc2cccc(C(F)(F)F)c2)cc1Nc1nc(-c2cccnc2)nc2c1cnn2C`, the Potency is 8.33 µM (active).

As to `NC(=O)[C@@H](CCC(F)(F)F)N(Cc1ccc(-c2ncon2)cc1F)S(=O)(=O)c1ccc(Cl)cc1`, the Potency was 20.9 µM (active).

As for `CO[C@H]1C=CO[C@@]2(C)Oc3c(C)c(O)c4c(O)c(c5c(c4c3C2=O)NC2(CCN(CC(C)C)CC2)N=5)=NC(=O)C(C)=CC=C[C@H](C)[C@H](O)[C@@H](C)[C@@H](O)[C@@H](C)[C@H](OC(C)=O)[C@H]1C`, the Potency entry was “inactive”.

`CC=CC(=O)N(CC)c1ccccc1C`: the Potency entry is “inactive”.

For the compound `COc1cc2ncnc(Nc3ccc(F)c(Cl)c3)c2cc1OCCCN1CCOCC1`, the Potency is 4.29 µM (active).

As to `O=c1cc(-c2cccc3c2Sc2ccccc2S3)oc(N2CCOCC2)c1`, the Potency is 26.4 µM (active).

`COc1cccc([C@@H](C)NCCCc2ccccc2Cl)c1`: the Potency result is “inactive”.

On to `Cc1c(O)cccc1C(=O)N[C@@H](CSc1ccccc1)[C@H](O)CN1C[C@H]2CCCC[C@@H]2C[C@@H]1C(=O)NC(C)(C)C`, for which the Potency was 18.7 µM (active).

`O=C(CCCCCCC(=O)Nc1ccccc1)NO`: the Potency is 1.32 µM (active).

Take `Clc1ccc(C(c2ccc(Cl)cc2)n2cc[n+](CC(OCc3ccc(Cl)cc3Cl)c3ccc(Cl)cc3Cl)c2)cc1` (stereo unspecified): the Potency was 11.8 µM (active).

On to `O=C1C(Cl)=C(NCCN2CCOCC2)C(=O)c2ncccc21`, for which the Potency is 7.43 µM (active).

For `CCC(=O)NC[C@H](Cc1ccc(OCCc2nc(-c3ccccc3)oc2C)cc1)NC(C)=CC(=O)c1ccc(C(F)(F)F)cc1`, the Potency entry is “inactive”.

Take `CCc1ccc(C=C2SC(=S)NC2=O)cc1`: the Potency result was “inactive”.

Take `CC(=O)Nc1ccc([C@H](C)C(=O)Nc2ncc(C(C)C)s2)cc1`: the Potency was 5.26 µM (active).

Consider `Oc1ccc(C2CCN(c3ccnc4ccccc34)CC2)cc1O`, for which the Potency is 16.6 µM (active).

With `O=C1c2c(O)cc(O)cc2O[C@H](c2cc(O)c(O)c(O)c2)[C@H]1O`, the Potency result is “inactive”.

Regarding `CC1(C)CCC[C@@]2(C)[C@@H]1CC[C@@]1(C)OC(=O)C[C@H]21`, the Potency result was “inactive”.

As to `Oc1ccc(C2=Cc3ccc(O)cc3OC2)cc1`, the Potency is 1.48 µM (active).

Regarding `CCOc1ccc(Nc2nc(-c3c(C)nc4ccccn34)cs2)cc1`, the Potency is 0.0066 µM (active).

Consider `NC1=N[C@@]2(c3cc(NC(=O)c4ccc(F)cn4)ccc3F)COC[C@@H]2CS1`, for which the Potency is 16.6 µM (active).

For the origin of these results see PubChem BioAssay (NCATS).
